The source of these data is PubChem BioAssay.

A number with no mark means an inactive call. Inconclusive results are not listed. Activity calls are given as the source filed them.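 How the source made its calls, unless noted: active means inhibition over a set limit, the all-compound mean plus 3 SD, in both replicate runs; inconclusive means over that limit in just one replicate run; inactive means at or under that limit in both runs.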

The nature of the first test: growth suppression of PTEN-deleted HCT116, pilot screen, cell-based, HCT116 clonal line, CellTiter-Glo (AID 824;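 active means viability at or below 27.92% in each of two runs, the all-compound median minus 4 SD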;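 further: 0% = 20 µM Hyamine control and 100% = vehicle cell control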). The settings on record: 60 h, at 10 µM, active compounds read low.
One may read the viability as a read-out of living cells in per cent, often relative to untreated cells. Take `Cc1ccc(C(=O)NCCNC(=O)CN2CCCC2)cc1`: the viability is 103%.

On to `Cc1csc(NC(=O)NC2(C(F)(F)F)Oc3ccccc3O2)n1`, for which the viability is 84.3%.

Consider `CCOC(=O)N1CCN(C(=O)c2oc3ccc(S(=O)(=O)N4CCOCC4)cc3c2C)CC1`, for which the viability was 99.9%.

Consider `COc1cc(/C=N/n2cnnc2)ccc1OC(=O)c1cccnc1`, for which the viability is 97.8%.

As for `CN(CCNC(=O)c1cc2c(=O)n(C)c3ccccc3c2n1C)Cc1ccccc1`, the viability was 41.1%.

As to `Cc1ccc(N=Cc2c(O)n(C)c(=O)n(C)c2=O)nc1`, the viability was 99.2%.

On to `Cc1cc(NS(=O)(=O)c2ccccc2)cc(Cl)c1O`, for which the viability was 86.2%.

In the case of `CCS(=O)(=O)C(=C(Nc1ccc(OC)cc1)Nc1ccc(OC)cc1)S(=O)(=O)CC`, the viability is 95.3%.

In the case of `O=C(CN1C(=O)c2ccccc2S1(=O)=O)N1CCN(c2ccccc2F)CC1`, the viability is 101%.

`C/C(CC(O)c1ccc2ccccc2n1)=N/O` (stereo not given): the viability was 103%.

On to `O=C(CCn1nnc2ccccc21)N1CCC(O)(c2cccc(F)c2)CC1`, for which the viability was 101%.

For `COc1ccc(S(=O)(=O)N2CCCCC2C(=O)O)cc1OC` (stereo not given), the viability is 101%.

As to `COC(=O)c1c(NC(=O)Cc2cccs2)sc(C)c1C`, the viability is 87%.

Regarding `CC(C)CC(NC(=O)C1CCCCC1)C(=O)NCc1ccccn1` (stereo not given), the viability is 94.4%.

`COc1cccc(OCCOc2cccc(/C=N/n3cnnc3)c2)c1`: the viability is 95.8%.

Turning to `O=C(NCc1cccc(F)c1)c1noc2c1CCCC2`, the viability is 32.7%.

`COc1ccc(C)cc1NC(=O)CN(c1ccccc1)S(C)(=O)=O`: the viability was 96%.

Take `Cc1ccc(C(C)NC(=O)c2ccco2)cc1C` (stereo not given): the viability was 98.8%.

In the case of `Cc1cccc(-n2c(=O)[nH]c3c(C(N)=O)nc(-c4ccccc4Cl)nc32)c1`, the viability is 11.7% (active).

Take `COc1cc(C(C)=O)ccc1OC(=O)C(C)N1C(=O)c2ccccc2C1=O` (stereo not given): the viability was 93.9%.

Turning to `CCOC(=O)C(C(=O)Nc1cccc(C)n1)C1CCCCC1` (stereo not given), the viability is 88.1%.

As for `O=C(Oc1c(Cl)cc(Cl)c2cccnc12)N1CCCCC1`, the viability was 77.5%.

As for `O=C1N=C(c2ccccc2)C(c2ccccc2)N1` (stereo not given), the viability is 90.8%.

Take `Cc1cccc(N(C)C(=O)CCS(=O)(=O)c2cccc3nonc23)c1`: the viability is 96.3%.

With `O=C(Cc1ccc(Cl)cc1)Nc1ccccc1CO`, the viability is 101%.

`CCCC(=O)Nc1cccc(C(=O)Nc2nccs2)c1`: the viability is 102%.

Consider `CC(=O)c1c(C(C)=O)c(C)n(-c2nc(-c3ccccc3)c(C)s2)c1C`, for which the viability was 91.4%.

For `COc1ccc(CCNS(=O)(=O)c2ccc3c(c2)OCCO3)cc1OC`, the viability is 89.9%.

Consider `O=C(Nc1cccnc1)c1ccc(CN2CCc3ccccc3C2)cc1`, for which the viability is 93.3%.

On to `O=c1c2cnn(-c3ccccc3)c2nc(-c2ccco2)n1-c1ccccc1`, for which the viability was 55.4%.

For `COc1ccc(OC)c(N(CC(=O)Nc2ccc3c(c2)OCO3)S(=O)(=O)c2ccccc2)c1`, the viability is 67.9%.

Consider `Cn1cnnc1SCC(=O)c1ccco1`, for which the viability is 106%.

With `CCOC(=O)N1CCN(C(=O)CS(=O)(=O)c2cn(Cc3ccccc3C)c3ccccc23)CC1`, the viability is 94%.

Turning to `O=C(C1CC1)N1CCc2cc(Br)cc(S(=O)(=O)NCCN3CCOCC3)c21`, the viability was 94.7%.

For the compound `c1ccc(-n2nnnc2-n2ccnc2)cc1`, the viability is 109%.

In the case of `Cc1oc(-c2cccc(Cl)c2)nc1CN1CCC(C(=O)N2CCN(c3ccccn3)CC2)CC1`, the viability is 27% (active).

Turning to `O=C1CC(c2ccccc2)c2cc(O)ccc2O1` (stereo not given), the viability is 69.2%.

`CCC(C)C1C(C#N)=C(N)Oc2n[nH]c(C)c21` (stereo not given): the viability is 62.9%.

As for `NC(=O)CNC1CC(=O)N(CCc2ccccc2)C1=O` (stereo not given), the viability is 98.5%.

On to `Cc1csc(SCC(=O)c2ccc(S(=O)(=O)N3CCOCC3)cc2)n1`, for which the viability is 98.2%.

The next test is described as follows: inhibitors of the yeast RAM network, pilot screen, dse1pr::URA3 reporter, 5-FOA selection (AID 869).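 Further: 0% = DMSO wells with no growth and 100% = 10 µM 1-NA-PP1 with full growth; RAM network block rescues cells from 5-FOA so hits raise OD615 growth.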 The settings on record: S. cerevisiae dse1pr::URA3 5-FOA growth, OD615, 2 d; at 10 µM; active compounds read high; strain carries analog-sensitive mutant Cbk1 kinase.
In general, inhibition refers to the percentage by which the read-out fell short of the control. Consider `Cc1ccc(C(=O)NCCNC(=O)CN2CCCC2)cc1`, for which the inhibition is 2.21%.

For `Cc1csc(NC(=O)NC2(C(F)(F)F)Oc3ccccc3O2)n1`, the inhibition was 0.995%.

In the case of `CCOC(=O)N1CCN(C(=O)c2oc3ccc(S(=O)(=O)N4CCOCC4)cc3c2C)CC1`, the inhibition was 2.71%.

For the compound `COc1cc(/C=N/n2cnnc2)ccc1OC(=O)c1cccnc1`, the inhibition is 0.985%.

Take `CN(CCNC(=O)c1cc2c(=O)n(C)c3ccccc3c2n1C)Cc1ccccc1`: the inhibition is 1.83%.

Turning to `Cc1ccc(N=Cc2c(O)n(C)c(=O)n(C)c2=O)nc1`, the inhibition was 1.89%.

For the compound `Cc1cc(NS(=O)(=O)c2ccccc2)cc(Cl)c1O`, the inhibition was 1.4%.

Take `CCS(=O)(=O)C(=C(Nc1ccc(OC)cc1)Nc1ccc(OC)cc1)S(=O)(=O)CC`: the inhibition was 0.04%.

On to `O=C(CN1C(=O)c2ccccc2S1(=O)=O)N1CCN(c2ccccc2F)CC1`, for which the inhibition is 2.07%.

As to `C/C(CC(O)c1ccc2ccccc2n1)=N/O` (stereo not given), the inhibition is 0.445%.

In the case of `O=C(CCn1nnc2ccccc21)N1CCC(O)(c2cccc(F)c2)CC1`, the inhibition is 2.4%.

For the compound `COc1ccc(S(=O)(=O)N2CCCCC2C(=O)O)cc1OC` (stereo not given), the inhibition was 2.17%.

Regarding `COC(=O)c1c(NC(=O)Cc2cccs2)sc(C)c1C`, the inhibition is 1.54%.

Regarding `CC(C)CC(NC(=O)C1CCCCC1)C(=O)NCc1ccccn1` (stereo not given), the inhibition is 1.04%.

Regarding `COc1cccc(OCCOc2cccc(/C=N/n3cnnc3)c2)c1`, the inhibition was 1.62%.

In the case of `O=C(NCc1cccc(F)c1)c1noc2c1CCCC2`, the inhibition is 0.33%.

On to `COc1ccc(C)cc1NC(=O)CN(c1ccccc1)S(C)(=O)=O`, for which the inhibition is 0.74%.

As to `Cc1ccc(C(C)NC(=O)c2ccco2)cc1C` (stereo not given), the inhibition was 0.75%.

On to `Cc1cccc(-n2c(=O)[nH]c3c(C(N)=O)nc(-c4ccccc4Cl)nc32)c1`, for which the inhibition was 3.09%.

With `COc1cc(C(C)=O)ccc1OC(=O)C(C)N1C(=O)c2ccccc2C1=O` (stereo not given), the inhibition is 1.02%.

In the case of `CCOC(=O)C(C(=O)Nc1cccc(C)n1)C1CCCCC1` (stereo not given), the inhibition is 3.22%.

On to `O=C(Oc1c(Cl)cc(Cl)c2cccnc12)N1CCCCC1`, for which the inhibition was 0.535%.

Turning to `O=C1N=C(c2ccccc2)C(c2ccccc2)N1` (stereo not given), the inhibition is 1.23%.

In the case of `Cc1cccc(N(C)C(=O)CCS(=O)(=O)c2cccc3nonc23)c1`, the inhibition was 1.06%.

As for `O=C(Cc1ccc(Cl)cc1)Nc1ccccc1CO`, the inhibition was 0.45%.

On to `CCCC(=O)Nc1cccc(C(=O)Nc2nccs2)c1`, for which the inhibition is 0.285%.

`CC(=O)c1c(C(C)=O)c(C)n(-c2nc(-c3ccccc3)c(C)s2)c1C`: the inhibition is 1.21%.

Consider `COc1ccc(CCNS(=O)(=O)c2ccc3c(c2)OCCO3)cc1OC`, for which the inhibition was 3.12%.

For the compound `O=C(Nc1cccnc1)c1ccc(CN2CCc3ccccc3C2)cc1`, the inhibition was 2.54%.

Regarding `O=c1c2cnn(-c3ccccc3)c2nc(-c2ccco2)n1-c1ccccc1`, the inhibition was 1.39%.

Take `COc1ccc(OC)c(N(CC(=O)Nc2ccc3c(c2)OCO3)S(=O)(=O)c2ccccc2)c1`: the inhibition is 3.23%.

On to `Cn1cnnc1SCC(=O)c1ccco1`, for which the inhibition is 0.79%.

Turning to `CCOC(=O)N1CCN(C(=O)CS(=O)(=O)c2cn(Cc3ccccc3C)c3ccccc23)CC1`, the inhibition is 2.09%.

For the compound `O=C(C1CC1)N1CCc2cc(Br)cc(S(=O)(=O)NCCN3CCOCC3)c21`, the inhibition is 1.69%.

Take `c1ccc(-n2nnnc2-n2ccnc2)cc1`: the inhibition was 0.76%.

Consider `Cc1oc(-c2cccc(Cl)c2)nc1CN1CCC(C(=O)N2CCN(c3ccccn3)CC2)CC1`, for which the inhibition was 0.99%.

Regarding `O=C1CC(c2ccccc2)c2cc(O)ccc2O1` (stereo not given), the inhibition is 1.45%.

For the compound `CCC(C)C1C(C#N)=C(N)Oc2n[nH]c(C)c21` (stereo not given), the inhibition was 0.79%.

With `NC(=O)CNC1CC(=O)N(CCc2ccccc2)C1=O` (stereo not given), the inhibition is 0.77%.

On to `Cc1csc(SCC(=O)c2ccc(S(=O)(=O)N3CCOCC3)cc2)n1`, for which the inhibition was 0.265%.
